Assay outcomes (PubChem BioAssay)
This excerpt belongs to a sample that is enriched for hits.
14-3-3g Raf = modulators of human 14-3-3 gamma - Raf peptide interaction. inhibition, % at 40 µM. hit rate 0.19% among 160,000. FP, 14-3-3gamma / TMR-pS259-Raf peptide binding. AID 422; in the data active means inhibition above about 30%;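 further: 0% = protein plus tracer without compound and 100% = blank with tracer alone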
Target sequence (P61981 whole entry, looked up): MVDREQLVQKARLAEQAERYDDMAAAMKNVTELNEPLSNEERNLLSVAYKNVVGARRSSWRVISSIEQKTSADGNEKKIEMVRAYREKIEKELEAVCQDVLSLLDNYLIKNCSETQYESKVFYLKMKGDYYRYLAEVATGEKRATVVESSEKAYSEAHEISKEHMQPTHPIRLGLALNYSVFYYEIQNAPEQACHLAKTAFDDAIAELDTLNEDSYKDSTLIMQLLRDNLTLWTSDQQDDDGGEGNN
An asterisk follows results filed as active; + = active, no number; ! = not confirmed by another sample.

SMILES | 14-3-3g Raf
CCCOc1ccc(N2C(=O)CC(N3CCN(Cc4ccccc4)CC3)C2=O)cc1 (stereo unspecified) | -5
O=C(O)c1c[nH]c2ccc(S(=O)(=O)N3CCCCC3c3cccnc3)cc2c1=O (stereo unspecified) | 57*
CC(Cc1ccc(O)c(O)c1)C(C)Cc1ccc(O)c(O)c1 (stereo unspecified) | 60*
COC(=O)c1sc2nc(-c3ccncc3)cc(C(F)(F)F)c2c1N | -38
COc1ccc(C2=NN(c3ccccc3)C(c3ccc(OC)cc3)C2)cc1 (stereo unspecified) | -34
C=CCn1c(NC(C)CC)nc2c1c(=O)n(C)c(=O)n2C (stereo unspecified) | -7
COc1cc(OC)c(C=Nc2cc([N+](=O)[O-])ccc2C)cc1Br | -5
COCCNC(=O)C1c2ccccc2C(=O)N2CCc3cc(OC)c(OC)cc3C12 (stereo unspecified) | 0
Cc1ccc2cc3cc(C(=O)NCCCN4CCC(C)CC4)oc3nc2c1 | 6
CC(N)C(=O)N1CCOCCOCCN(C(=O)C(C)N)CCOCCOCC1 (stereo unspecified) | +
C=CCN1C(=O)C(C(=O)Nc2ccc(OC)cc2)C2CC1(C)Oc1ccccc12 (stereo unspecified) | -5
CCC(=O)N1CCc2cc(Br)cc(S(=O)(=O)N3CCCC(C(=O)N4CCCCC4CC)C3)c21 (stereo unspecified) | -15
O=C1c2ccccc2-c2c(Nc3ccccc3)c(=O)[nH]c3cccc1c23 | 92*
Cc1c(C(=O)N(C)C)sc2c1c(=O)n(-c1ccc(Cl)cc1)c(=O)n2CC(=O)Nc1cccc(C(F)(F)F)c1 | -3
N#CCCNCC1OCCc2ccccc21 (stereo unspecified) | -6
CC(=O)c1c(C)oc2ccc(N(C(=O)c3ccccc3)S(=O)(=O)c3ccc(Cl)c([N+](=O)[O-])c3)cc12 | -22
COc1ccc2nc(C)cc(Nc3ccc(F)cc3)c2c1 | -66
O=C(NC1CCCCC1)c1cc2nc3c(c(C(F)(F)F)n2n1)CCc1ccccc1-3 | 11
CC(C)C1=CC23CCC4C(C)(C(=O)O)CCCC4(C)C2CC1C1C(=O)OC(=O)C13 (stereo unspecified) | 47*
Cc1ccc(C)c(Cn2c(CN3CC(C)OC(C)C3)nc3c2c(=O)n(C)c(=O)n3C)c1 (stereo unspecified) | -7
CCOC(=O)c1cc2ccc(O)cc2oc1=O | -98
O=C(O)c1ccc(S(=O)(=O)c2ccc3c(c2)C(=O)N(c2cccc(I)c2)C3=O)cc1 | -21
CC(C)CN1C(=O)C2C3CC4C5(C)CCCC(C)(C(=O)O)C5CCC4(C=C3C(C)C)C2C1=O (stereo unspecified) | 6
O=C(O)c1ccc2c(c1NCCO)C(=O)c1ccccc1C2=O | 31*
CC(C)NC(=O)N1CCOCCOCCN(C(=O)NC(C)C)CCOCCOCC1 | 4
SMILES | 14-3-3g Raf
O=C(c1c[nH]c2ccc(S(=O)(=O)N3CCCCC3c3cccnc3)cc2c1=O)N1CCCC1 (stereo unspecified) | -9
COc1ccc(S(=O)(=O)N2CCC(C(=O)NCc3ccccc3Cl)CC2)cc1 | -2
O=C(O)c1ccccc1C1=Nc2ccc(O)cc2Oc2cc(O)ccc21 | 123*
CCCn1c(CN2CCOCC2)nc2c1c(=O)n(C)c(=O)n2C | 0
O=C(NCc1ccccn1)C1CCN(S(=O)(=O)c2cnc[nH]2)CC1 | 59*!
CC(=O)c1c(C)[nH]c(C(=O)Nc2cc(C)ccc2C)c1C | -8
CCOc1ccc(-c2nc3cc(N=Cc4cc([N+](=O)[O-])ccc4O)ccc3o2)cc1 | -7
Cc1cccc(NC(=O)CNS(=O)(=O)c2cccs2)n1 | -3
Nc1c(C(=O)c2ccccc2)sc2nc(-c3ccccc3)cc(C(F)(F)F)c12 | 60*
CCc1nc(C)ccc1OCC(=O)NCCCN(C)C | -4
CCc1nc(C)ccc1OCC(=O)O | 74*!
Nc1cc2c3c(cccc3n1)C(=O)c1ccccc1-2 | 73*
O=C(CSc1nc2[nH]ncc2c(=O)n1-c1ccccc1)Nc1ccc(Cl)cc1 | -12
COc1cccc(-n2ccnc2SCC(=O)Nc2ccc3c(c2)OCO3)c1 | -10
Nc1cccc2[nH]c(=O)c(=O)[nH]c12 | -3
COc1ccc(-n2cc(-c3ccc4c(c3)OCO4)[nH]c2=O)cc1 | -1
CC(=O)Nc1ccc(Nc2ccccc2)c2c1C(=O)c1ccccc1C2=O | -15
COC(=O)Cn1c2ccccc2c2nc3ccccc3nc21 | -5
COc1cccc(OC)c1C(=O)N1CC(=O)N(CCc2ccccc2)C(=O)C1 | -7
O=C1c2cccc3c(Cl)ccc(c23)C(=O)N1c1ccccc1 | -4
CCN1C(=O)c2cccc3c(S(=O)(=O)N4CCCC4)ccc1c23 | 8
NC(=O)c1cc(N)ccc1N1CCCC1 | 31*
COc1ccc(OC)c(NC(=O)CCN2CCCCC2)c1 | 3
CCn1c(CSc2nc3ccccc3n2C)nc2ccccc21 | 2
CCSc1nc2sc3c(c2c(=O)n1CCc1ccccc1)CCCC3 | -4
SMILES | 14-3-3g Raf
Cc1cccc(C(=O)Nc2cccc(NC(=O)c3ccc(F)cc3)c2)c1 | 2
O=C(Nc1ccc(Br)cc1)c1cc(S(=O)(=O)NCc2ccccc2Cl)ccc1F | -4
O=C(Nc1ccc2c(c1)C(=O)c1ccccc1C2=O)c1ccc(Br)cc1 | -18
O=C(NC1CCCCCCC1)c1cccn2c(=O)c3cc(Br)ccc3nc12 | -11
Cc1ccc(OC(=O)c2ccc(Br)c(S(=O)(=O)N3CCCC3)c2)c(-n2nc3ccccc3n2)c1 | 0
O=C(C1CCC1)N1CCc2cc(S(=O)(=O)NCCCN3CCCCC3)ccc21 | -6
O=C(O)CN1C(=O)COc2ccc(S(=O)(=O)N3CCOCC3)cc21 | -5
CSc1cccc(NC(=O)CCN2C(=O)c3ccncc3C2=O)c1 | -11
C#CCn1c2ccccc2c2ccccc21 | 58*
COc1cccc(C2C3=C(CC(c4ccccc4)CC3=O)Nc3cc(Cl)ccc3N2C(=O)C(F)(F)F)c1 (stereo unspecified) | -25
CC1(C)CC(=O)C2=C(C1)c1c(ccc3ncccc13)NC2c1ccccn1 (stereo unspecified) | 2
CCOC(=O)c1ccc(NC2=CC(=NS(=O)(=O)c3cccs3)c3ccccc3C2=O)cc1 | 67*
COc1ccc(OC)c(C2C3CN(C(C)C)CC=C3C(C#N)=C(N)C2(C#N)C#N)c1 (stereo unspecified) | -27
COC(=O)c1ccccc1NC(=O)COc1c(C)ccc(C)c1C | -13
C=CCC1C(C)=NN(C(=O)c2ccc(Cl)cc2)C1(C)O (stereo unspecified) | -6
O=C1c2cccc3c(O)ccc(c23)C(=O)N1c1ccc(Cl)cc1 | 96*
O=C(CSc1nnc(-c2ccco2)c(-c2ccco2)n1)Nc1ccc(Cl)cc1 | -20
COc1ccc(S(=O)(=O)N(CC(=O)Nc2ccccc2Cl)c2ccc(C)cc2)cc1 | -6
COc1cccc(NC(=O)c2cc(-c3ccc(Br)s3)nc3ccccc23)c1 | 0
CCOc1ccc(-c2nc3cc(N=Cc4c(O)ccc5ccccc45)ccc3o2)cc1 | -31
O=C1C2C3C=CC(C2C(=O)N1c1ccccc1)C1C2C(=O)N(c4ccccc4)C(=O)C2C31 (stereo unspecified) | -3
COc1ccc(C(=O)NCCNC(=O)c2ccncc2)cc1 | -10
N#Cc1nc(COc2ccccc2F)oc1N1CCC(C(N)=O)CC1 | 8
Cc1nc2cc(C(=O)O)ccc2s1 | -7
O=C(O)CC(C(=O)OCC1CCCO1)N1CCOCC1 (stereo unspecified) | -6
SMILES | 14-3-3g Raf
CCc1ccc(C2Nc3ccccc3-c3nnc(SC)nc3O2)cc1 (stereo unspecified) | 149*
CCOc1ccc2noc3c2c1C(=O)c1ccccc1-3 | 4
O=C1c2cccc(Cl)c2C(=O)c2c1cccc2N1CCOCC1 | 4
CC1CCN(S(=O)(=O)N2CCC(C(=O)NCc3ccccn3)CC2)CC1 | -4
Cc1cc(-c2ccccc2C(=O)O)on1 | -2
COc1ccc(Nc2c3c4c(c(Br)ccc4n(C)c2=O)C(=O)c2ccccc2-3)cc1 | -39
